The values that follow come from PubChem BioAssay (NCI).

Structures are written as SMILES. Compounds without any hit were thinned out: in the full panel of roughly 83,000, 20% have a hit.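 Results are percent growth after 48 hours of single-concentration exposure. 100 means growth as in untreated cells, lower positive values show inhibition; negative values down to -100 show cell death.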 A number with no mark means an inactive call. The source made the active and inactive calls. How the source made its calls: active means growth percent below 10; inactive means the rest.

Among the test systems are DU-145 prostate; MALME-3M melanoma; MDA-MB-231 breast; RXF 393 renal; SF-268 CNS; SF-295 CNS; SF-539 CNS; UACC-257 melanoma; M14 melanoma; K-562 leukemia.
Assay in all cases: NCI-60 one-dose screen, 48 h (100 = growth as untreated, 0 = no growth, -100 = all killed)
Common to all, as to details: 10 µM unless noted

Consider `COCc1cnccc1NC1CCCCCC1`, for which the growth was 108% in the assay on DU-145 prostate; 105% in the assay with MALME-3M melanoma; 101% in the assay on MDA-MB-231 breast; 100% in the assay on RXF 393 renal; 101% in the assay on SF-268 CNS; 101% in the assay on SF-295 CNS. Besides, the growth with SF-539 CNS was 101%; with UACC-257 melanoma it was 99.5%; in the assay with M14 melanoma, 94.2%.
Take `COc1ccc(NC(=O)c2cc(NCc3cc(O)ccc3O)ccc2O)cc1`: the growth in the assay on DU-145 prostate was 97.4%; with K-562 leukemia it was 73.1%; in the assay with MALME-3M melanoma it was 108%; in the assay with MDA-MB-231 breast it was 79.1%; in the assay with RXF 393 renal it was 91.2%; in the assay with SF-268 CNS it was 80.8%. The growth with SF-295 CNS is 115%; in the assay on SF-539 CNS, 86.8%; in the assay with UACC-257 melanoma, 76.3%; in the assay with M14 melanoma it was 95.1%.
Consider `COc1ccc(CC(C)=C(c2ccc(OCCN3CCCCCC3)cc2)c2ccc(OCCN3CCCCCC3)cc2)cc1`, for which the growth in the assay with DU-145 prostate is -96.2% (active); in the assay on K-562 leukemia it was -55.4% (active); in the assay on MALME-3M melanoma, -91.9% (active); in the assay with MDA-MB-231 breast, -98.2% (active); in the assay on RXF 393 renal, -82.1% (active); in the assay on SF-268 CNS it was -81.2% (active). Further, the growth is -93.3% (active) with SF-295 CNS, -95.8% (active) with SF-539 CNS, -76.3% (active) with UACC-257 melanoma and -67.3% (active) in the assay on M14 melanoma.
As to `COc1cccc(-c2nc3occn3c2-c2ccnc(NCCCNS(=O)(=O)c3ccc(C(F)(F)F)cc3)n2)c1`, the growth in the assay with DU-145 prostate is 89.2%; in the assay on K-562 leukemia, 69.8%; with MALME-3M melanoma, 95.8%; in the assay with MDA-MB-231 breast, 90.1%; with RXF 393 renal, 79.6%; in the assay on SF-268 CNS, 75%. For the same compound, the growth in the assay on SF-295 CNS was 95.2%; in the assay on SF-539 CNS, 89.5%; with UACC-257 melanoma, 84.5%; in the assay with M14 melanoma it was 85.6%.
For `CNC(=O)c1cccc(Cn2nc(C)c(NC(=O)c3ccc(COc4ccc(C(F)(F)F)cc4C)cc3)c2C)c1`, the growth in the assay with DU-145 prostate was 58.9%; in the assay with K-562 leukemia, 23.3%; in the assay with MALME-3M melanoma, 77.5%; in the assay with MDA-MB-231 breast, 79.4%; in the assay on RXF 393 renal, 70.4%; in the assay with SF-268 CNS it was 61.9%. For the same compound, the growth in the assay on SF-295 CNS was 27.9%; with SF-539 CNS it was 71.7%; with UACC-257 melanoma, 8.63% (active); in the assay with M14 melanoma, 41.6%.
With `CCN1CCN(CCNc2nccc(-c3c(-c4cccc(OC)c4)nc4occn34)n2)S1(=O)=O`, the growth with DU-145 prostate was 104%; in the assay with K-562 leukemia, 7.02% (active); with MALME-3M melanoma, 6.12% (active); in the assay with MDA-MB-231 breast it was 87.7%; in the assay on RXF 393 renal, 94.4%; with SF-268 CNS it was 102%. For the same compound, the growth is 101% in the assay on SF-295 CNS, 104% in the assay on SF-539 CNS, 52.7% in the assay with UACC-257 melanoma and 40% in the assay on M14 melanoma.
As to `O=C(Cc1ccc(/C=C/C(=O)c2nccs2)cc1)Nc1ccccc1`, the growth was 105% with DU-145 prostate; 23.3% in the assay with K-562 leukemia; 98.4% in the assay on MALME-3M melanoma; 94.8% in the assay with MDA-MB-231 breast; 103% in the assay with RXF 393 renal; 95% in the assay on SF-268 CNS. In addition, the growth in the assay with SF-295 CNS was 97.1%; in the assay with SF-539 CNS, 99.9%; in the assay with UACC-257 melanoma it was 88.6%; in the assay on M14 melanoma, 93.1%.
Turning to `Cc1ccc(-c2[nH][nH]c(=O)c2-c2nc3ccccc3s2)cc1`, the growth was 111% with DU-145 prostate; 100% in the assay with K-562 leukemia; 96.5% with MALME-3M melanoma; 99.1% in the assay on MDA-MB-231 breast; 101% with RXF 393 renal; 103% in the assay with SF-268 CNS. Besides, the growth in the assay on SF-295 CNS was 101%; in the assay with SF-539 CNS, 100%; in the assay with UACC-257 melanoma, 104%; in the assay on M14 melanoma, 98.1%.
As for `c1ccc2c(-c3c[nH]c4ccccc34)c3c(cc2c1)[nH]c1ccccc13`, the growth was 93.7% in the assay on DU-145 prostate; 25.1% with K-562 leukemia; 78.9% in the assay with MALME-3M melanoma; 71.6% in the assay with MDA-MB-231 breast; 33.5% in the assay on RXF 393 renal; 66.7% in the assay with SF-268 CNS. Besides, the growth in the assay on SF-295 CNS is 85.4%; in the assay on SF-539 CNS, 59%; in the assay with UACC-257 melanoma, 77.6%; in the assay with M14 melanoma, 39.2%.
Regarding `C[C@H]1[C@H](C)CC[C@]2(C(=O)Nc3ccc4ncccc4c3)CC[C@]3(C)C(=CC[C@@H]4[C@@]5(C)CCCNC(C)(C)[C@@H]5CC[C@]43C)[C@H]12`, the growth was -74.1% (active) in the assay with DU-145 prostate; -78.5% (active) in the assay on MALME-3M melanoma; -71.9% (active) in the assay on MDA-MB-231 breast; -84.8% (active) with RXF 393 renal; -40.4% (active) with SF-268 CNS; -50.8% (active) in the assay on SF-295 CNS. The results for the growth in the assay with SF-539 CNS, in the assay on UACC-257 melanoma and in the assay on M14 melanoma were -72.9% (active), -86.9% (active) and -92% (active), respectively.
Turning to `Brc1ccc2[nH]cc(-c3cncn3CCc3ccccc3)c2c1`, the growth is 68.1% in the assay with DU-145 prostate; 27.3% in the assay with K-562 leukemia; 65% in the assay with MALME-3M melanoma; 65.4% in the assay with MDA-MB-231 breast; 38.1% with RXF 393 renal; 50.3% in the assay on SF-268 CNS. Further, the growth was 37.7% in the assay on SF-295 CNS, 65.2% in the assay with SF-539 CNS, 48.3% in the assay on UACC-257 melanoma and 53.3% with M14 melanoma.
Take `N#CC(C(=O)/C(=N/NC(=O)c1ccccc1O)C(C#N)c1ccccc1)c1ccccc1` (configuration not stated): the growth is 39.4% in the assay with DU-145 prostate; 87.8% with MALME-3M melanoma; 63.7% in the assay on MDA-MB-231 breast; 55.9% in the assay with RXF 393 renal; 44.1% in the assay with SF-268 CNS; 101% with SF-295 CNS. Also, the growth is 33.3% in the assay with SF-539 CNS, 46.2% in the assay on UACC-257 melanoma and 46.4% in the assay on M14 melanoma.
